Assay results as given in ChEMBL document CHEMBL4513142, “CO-ADD screening of Indiana University - Purdue University Indianapolis (USA) compounds”.
Where “and” joins values, the source holds several entries; their conditions need not be identical. Identical values can stand only once. Entries with a potency or affinity are not part of this list.

What was measured:
Klebsiella pneumoniae = details: Concentration 32 ug.mL-1, ASSAY_TEST Inhibition of Bacterial Growth, detection method Absorption (OD600), MEDIA CAMHB, plate type 384well, NBS, CORNING #3640, time 18 hr
Candida albicans = details: 32 ug/mL
Cryptococcus neoformans = details: Concentration 32 ug.mL-1, ASSAY_TEST Inhibition of Fungal Growth, detection method Resazurin, Absorption (OD600-OD570), plate type 384well, NBS, CORNING #3640

Compound	Inhibition (Klebsiella pneumoniae; 32 ug/mL)	Inhibition (Candida albicans)	Inhibition (Cryptococcus neoformans; 32 ug/mL)	Inhibition (Klebsiella pneumoniae)	Inhibition (Cryptococcus neoformans)
O=C(NC(CCCc1ccccc1)C(=O)O)c1cccc2ccccc12 (stereo not given)	4.24% and 7.53%	4.21% and 5.17%	-11.3% and -10.65%		
CCCNC(=O)C(Cc1ccc(F)cc1)NC(=O)c1ccccc1 (stereo not given)		2.54%		12.41%	-4.63%
O=C(NC(Cc1ccc(Cl)nc1)C(=O)O)c1ccccc1 (stereo not given)	9.49% and 7.67%	3.67% and 3.1%	-7.31% and -8.02%		
[C-]#[N+]c1ccc(C(=O)NC(Cc2ccc(C(F)(F)F)cc2)C(=O)NCCC)cc1 (stereo not given)		5.79%		13.54%	-3.04%
[C-]#[N+]c1ccc(C(=O)NC(Cc2ccccc2F)C(=O)NCCC)cc1 (stereo not given)		1.53%		8.88%	-7.85%
NC(=O)[C@@H]1CCCN1C(=O)c1ccccn1	13.57% and 8.38%	8.62% and 7.92%	-5.72% and -3.53%		
C[C@H](NC(=O)c1ccccc1Cl)C(=O)O	-1.23% and -3.38%	4.87% and 8.5%	-5.22% and -11.03%		
[C-]#[N+]c1ccc(C(=O)NC(CC)C(=O)NCCC)cc1 (stereo not given)		-0.99%		12.56%	-4.7%
NC(=O)[C@H](Cc1ccccc1)NC(=O)c1c(F)c(F)c(F)c(F)c1F	8.47% and 11.14%	3.95% and 8.52%	-9.93% and -7.63%		
O=C(N[C@@H](Cc1ccccc1)C(=O)O)C1CCCCC1	1.14% and 5.62%		-13.27% and -11.08%		
NC(Cc1ccccc1I)C(=O)O.O=C(O)C(F)(F)F (stereo not given)	3.96% and 4.88%	4.55% and 4.79%	-7.57% and -7.31%		
O=C(Cc1cccc(Br)c1)N[C@@H](Cc1ccccc1)C(=O)O	7.39% and -2.64%		-5.52% and -8.87%		
CC(C)[C@H](NC(=O)c1cccc(C(F)(F)F)c1)C(=O)O	-0.42% and 3.74%	7.7% and 10.5%	-6.26% and -6.2%		
NC(Cc1ccc(F)cc1)C(=O)O.O=C(O)C(F)(F)F (stereo not given)	1.77% and -4.38%	1.28% and -0.06%	6.08% and -8.37%		
[C-]#[N+]c1ccc(C(=O)NC(CC=C)C(=O)NCCC)cc1 (stereo not given)		3.05%		4.31%	-8.98%
[C-]#[N+]c1ccc(C(=O)NC(Cc2ccc(F)cc2)C(=O)NCCC)cc1 (stereo not given)		5.24%		14.12%	-1.72%
CCCNC(=O)C(Cc1ccccc1)NC(=O)c1ccc(F)cc1 (stereo not given)		2.91%		15.24%	-7.35%
Cc1ccc(C(=O)NC(Cc2ccccc2C#N)C(=O)O)cc1 (stereo not given)	10.82% and 9.51%		-6.48% and -6.82%		
[C-]#[N+]c1ccc(C(=O)NC(CC#C)C(=O)NCCC)cc1 (stereo not given)		4.37%		15.5%	-8.61%
COc1cc(C(=O)N[C@@H](CC(C)C)C(=O)O)ccc1O	1.29% and 3.72%	4.13% and 6.65%	-7.3% and -10.82%		
Cc1ccc(C(=O)NC(Cc2ccc(F)cc2)C(=O)O)cc1 (stereo not given)	-11.12% and 7.59%		-14.35% and -11.02%		
NC(Cc1ccc(F)c(F)c1)C(=O)O.O=C(O)C(F)(F)F (stereo not given)	7.21% and 5.15%	1.67% and -0.02%	-13.22% and -14.09%		
CCCNC(=O)C(Cc1ccccc1)NC(=O)Cc1ccccc1 (stereo not given)		5.66%		14.33%	-5.77%
CCCNC(=O)C(Cc1ccccc1C)NC(=O)c1ccc(C(F)(F)F)cc1 (stereo not given)		0.78%		12.54%	-3.03%
NC(Cc1cccc(F)c1)C(=O)O.O=C(O)C(F)(F)F (stereo not given)	0.53% and 0.81%	1.58% and 1.27%	-7.68% and -3.4%		
CC(C)C[C@H](NC(=O)c1cccnc1)C(N)=O	3.3% and -1.43%		-4.01% and -5.8%		
NC(=O)[C@H](Cc1ccccc1)NC(=O)c1cccnc1	15.19% and 20.47%	6.63% and 4.08%	-3.63% and -8.29%		
CC(C)C[C@H](NC(=O)c1ccc(Cl)cc1Cl)C(N)=O	14.05% and -7.39%	4.49% and 5.39%	-13.33% and -10.52%		
Cc1ccc(C(=O)NC(Cc2cc(F)c(F)cc2F)C(=O)O)cc1 (stereo not given)	7.96% and 13.51%	4.99% and 4.52%	-10.86% and -7.35%		
NC(Cc1ccccc1F)C(=O)O.O=C(O)C(F)(F)F (stereo not given)	-4.61% and -3.52%	2.11% and 3.25%	-7.08% and 0.99%		
